Source: PubChem
TIM10 inh: inhibits growth of TIM10 yeast strain; S. cerevisiae TIM10 strain growth, BacTiter-Glo luminescence, 24 h; inhibition, % at 10 µM; 330,000 tested, 1.4% active;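 active = inhibition of 40% or more at the single tested concentration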;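 note: wild-type TIM10 isogenic control strain grown at permissive 25 °C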
NALP3 yeast inh: blocks the NALP3 inflammasome reconstituted in yeast | inhibition, % at 10 µM | 330,000 tested, 0.39% active | Yeast reconstituted NLRP3/ASC/caspase-1, beta-gal luminescence, 24 h | AID 2825;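 active = inhibition of 50% or more; inactive = inhibition below 50%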
NALP1 inh: NALP1 inhibition. S. cerevisiae NALP1/ASC/caspase-1 growth, X-gal OD620, 72 h. inhibition, % at 10 µM. 280,000 tested, 0.61% active. AID 2071; in the data active = inhibition mostly above about 24%, no sharp cut-off; inactive = mostly below about 32%
tim23-1 inh: tim23-1 yeast growth inhibition. S. cerevisiae tim23-1 growth, BacTiter-Glo luminescence, 24 h. inhibition, % at 20 µM. 330,000 tested, 1.3% active. AID 463212;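 active = growth inhibition of the mutant yeast at or above 50%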;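 note: temperature-sensitive mutant grown at 25 °C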
V-ATPase pHluor: regulators of yeast V-ATPase proton transport; S. cerevisiae, pHLuorin cytosolic pH fluorescence; response, % at 10 µM; 350,000 tested, 0.37% active; in the data active = response mostly above about 7.3%, no sharp cut-off; inactive = mostly below about 5.4%; note: actives read high
tim10-1 inh: tim10-1 yeast growth inhibition | S. cerevisiae tim10-1 ts strain growth, BacTiter-Glo, 24 h | inhibition, % at 20 µM | 330,000 tested, 2.2% active;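 active = inhibition of at least 40%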;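 note: mutant grown at 25 °C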
VATPase regulator: regulators of yeast V-ATPase proton transport. AID 602197. response, % at 10 µM. S. cerevisiae pHLuorin cytosolic pH. shares compounds with V-ATPase pHluor. 980 tested, 2% active; in the data active = response above about 24%
A number is an active result; – = inactive; · = no result given. Hits are enriched below; roughly 4.2% of the tested compounds scored in any of these assays.

SMILES	TIM10 inh	NALP3 yeast inh	NALP1 inh	tim23-1 inh	V-ATPase pHluor	tim10-1 inh	VATPase regulator
CCOC(=O)Cc1cc(-c2ccc(OC)cc2)nc2ccc3ccccc3c12	–	–	–	–	–	–	·
Cc1cc(C)nc(SC2=CS(=O)(=O)c3ccccc32)n1	–	–	–	–	–	–	–
O=S(=O)(Nc1cccc2cccnc12)c1ccccc1	–	–	–	–	–	–	·
CCOc1ccccc1N(CC(=O)Nc1cccnc1)S(=O)(=O)c1ccc(C)cc1	–	–	–	–	9.9	–	–
C[C@H](CO)N1C[C@H](C)[C@@H](CN(C)C(=O)Nc2ccccc2)Oc2ccc(NC(=O)CCC(F)(F)F)cc2C1=O	–	–	·	–	–	–	·
CC(NC(=O)c1ccc2c(c1)OCO2)C(c1cccs1)N1CCN(c2ccccc2)CC1 (stereo not drawn)	–	–	·	–	–	–	·
CCCCCCOC(=O)C[N+](C)(C)CCOC1CC2CCC1(C)C2(C)C (stereo not drawn)	–	–	–	–	11.9	–	–
COC(=O)c1cn(NC(=O)Cc2ccccc2Br)c(=O)c2ccccc12	–	–	–	–	9.1	–	–
Nc1nc(CN2CCN(c3ccccc3)CC2)nc(N2CCCc3ccccc32)n1	–	–	–	–	–	–	·
CC1Nc2ccc(C(=O)NC3CCCCC3)cc2NC1=O (stereo not drawn)	–	–	–	–	–	–	·
Cc1cccc(S(=O)(=O)N(C)C[C@H]2OCc3cn(nn3)CCCC(=O)N([C@H](C)CO)C[C@@H]2C)c1	·	·	·	·	4.9	·	–
Cc1ccc(S(=O)(=O)N2CCC(C(=O)N3CCCC(C(F)(F)F)C3)CC2)cc1C (stereo not drawn)	–	–	·	–	–	–	·
CC(C)OP(=O)(OC(C)C)C(NC(=O)c1cccc([N+](=O)[O-])c1)C(N)=O (stereo not drawn)	–	–	–	–	–	–	–
CS(=O)(=O)N1CCCC(C(=O)Nc2ccccc2)C1 (stereo not drawn)	–	–	–	–	12.4	–	–
CSCC[C@H](NS(=O)(=O)c1ccc(C(C)=O)cc1)c1nnc2ccccn12	–	–	–	–	–	–	·
COc1ccc(CCNC(=O)CSc2nc3[nH]ncc3c(=O)n2-c2ccc(Cl)cc2Cl)cc1OC	–	–	–	–	–	–	·
S=C(CN1CCCC1=S)NCCc1ccccc1	–	–	–	–	–	–	·
COc1ccc(C(=O)CNc2ccccc2C#N)cc1	–	–	–	–	9.3	–	–
COc1cc(C(=O)NCCC2=CCCCC2)cc(OC)c1OC	–	–	–	–	–	–	·
Cc1ccc(F)c(NC(=O)/C(C#N)=C(\O)c2ccc(C(C)(C)C)cc2)c1	–	–	–	–	16.4	–	–
Cc1ccc(NC(=O)C2CCCN(S(=O)(=O)c3c(C)noc3C)C2)c(Br)c1 (stereo not drawn)	–	–	–	–	–	–	·
O=[N+]([O-])c1ccc(C2CNC(c3ccccc3)O2)cc1 (stereo not drawn)	–	–	–	–	7.1	–	–
CC(C)(C)[C@@H]1C=C(C(=O)N2CCOCC2)O[C@H](OCc2ccc(CO)cc2)C1	–	–	–	–	–	–	·
O=C(O)c1cc2c(s1)-c1ccccc1OC2	–	–	–	–	–	–	·
Cc1nc2ccsc2c(=O)n1-c1ccc(Cl)cc1	–	–	–	–	–	–	–
SMILES	TIM10 inh	NALP3 yeast inh	NALP1 inh	tim23-1 inh	V-ATPase pHluor	tim10-1 inh	VATPase regulator
Cc1ccc2c(c1)-n1c(nc3ccccc3c1=O)C(Cc1ccccc1)NC2=O (stereo not drawn)	–	–	·	–	·	–	·
COc1ccccc1NC(=O)c1ccccc1S(=O)(=O)c1ccccc1[N+](=O)[O-]	–	–	–	–	10.8	–	–
O=C(CSc1nnnn1-c1ccccc1)N1CCc2ccccc21	–	–	–	–	–	–	·
CCOc1ccc(C(=O)NCC(=O)OCc2c(C)noc2C)cc1	–	–	·	–	–	–	·
CC(=O)c1cccc(NS(=O)(=O)N2CCCCC2)c1	–	–	–	–	16	–	–
CC(C)CNC(C(=O)Nc1ccc([N+](=O)[O-])cc1Br)c1ccccc1 (stereo not drawn)	–	–	–	–	11	–	–
CC(C)(C)OC(=O)C(C)(C)Sc1nnc(N)s1	–	–	–	–	–	–	·
O=C(CCCSc1nnc(SCCCC(=O)c2ccc(F)cc2)s1)c1ccc(F)cc1	–	–	–	–	–	–	–
Cn1cccc1C(=O)OCC(=O)N1CCN(c2ccccc2)CC1	–	–	·	–	9.8	–	–
